Results as given in PubChem BioAssay AID463173 (ICCB-Longwood Screening Facility, Harvard Medical School, 2010).
In all, about 52,000 compounds went through this assay and about 4,300 (8.3%) were called active. Rule as the data show it: active = survival mostly below about 52% (no sharp cut-off); inactive = mostly above about 56%. The list comes from a sample in which actives are over-represented; it also holds similar structures and randomly drawn compounds.

These molecules were tested on DeltatarO mutant (assay: S. aureus survival, RN4220 and DeltatarO strains – OD600, teichoic acid synthesis inhibitors, primary screen (AID 463173)). Settings: S. aureus RN4220 wild type/DeltatarO growth, OD600, 18 h, active compounds read low, screened at 18.75 µg/mL (by protocol).

SMILES | survival
Oc1ccccc1Nc1nc2ccccc2n2nnnc12 | 80% (inactive)
CCN(c1ccc(Cl)cc1)S(=O)(=O)c1nnc(NC(=O)c2ccco2)s1 | 67% (inactive)
COc1ccc(Cc2nnc(SCC(=O)N3CCCC3)o2)cc1 | 83% (inactive)
CC1CN(C(=O)N2CCC(C(=O)NCc3ccccc3F)CC2)c2cc(Cl)ccc2O1 (configuration not stated) | 60% (inactive)
Cc1nn(CCC(=O)N2CCN(c3ccccc3)CC2)c(C)c1S(=O)(=O)N1CCCC1 | -5% (active)
COCCCNC(=O)c1ccc(-n2c(-c3ccccc3)cc3c2CCCC3)cc1 | 70% (inactive)
Cc1nn(CCC(=O)NCc2ccc(N(C)C)cc2)c(=O)c2nn(-c3ccccc3)c(C)c12 | 95% (inactive)
COc1cccc(C(=O)Nc2nc3nc(C)c(Cc4ccccc4)c(=O)n3[nH]2)c1 | 104% (inactive)
Cc1ccc(S(=O)(=O)c2cn(C)c3cc(N4CCN(c5ccccc5)CC4)c(F)cc3c2=O)cc1 | 95% (inactive)
O=C(CSc1nccn1Cc1ccccc1)Nc1nc2ccccc2s1 | 117% (inactive)
COc1ccc(-c2nc3ccccc3o2)cc1NC(=O)C(C)Oc1ccc(Cl)cc1Cl (configuration not stated) | 38% (active)
CCCOc1ccc(N2CC(C(=O)Nc3cccc(Cl)c3Cl)CC2=O)cc1 (configuration not stated) | 145% (inactive)
Cn1c(-c2cccc(Br)c2)cnc1NCc1cccc(F)c1 | 28% (active)
CC(C)Nc1nc2c(-c3cccc(Br)c3)nnn2c2ccccc12 | 69% (inactive)
COc1ccc(S(=O)(=O)NCC(c2ccco2)N2CCN(c3ccc(F)cc3)CC2)cc1 (configuration not stated) | 84% (inactive)
CCOC(=O)c1c(-c2ccc(OC)cc2)oc2ccc(OCc3ccccc3C)cc12 | 51% (inactive)
CCOc1ccc(NC(=O)Cn2nc3c(cc2=O)CC(C)CC3)cc1 (configuration not stated) | 98% (inactive)
COc1ccccc1CCNC(=O)Cc1c(C)c2cc3c(C(C)(C)C)coc3c(C)c2oc1=O | 101% (inactive)
Cc1ccc(NC(=O)[C@@H](c2ccccc2)N2Cc3ccccc3C2=O)cc1 | 71% (inactive)

SMILES | survival
COc1ccc(CNc2nc(-c3ccco3)nn2S(=O)(=O)c2ccc3ccccc3c2)cc1OC | 58% (active)
CCN(Cc1ccccc1)S(=O)(=O)c1ccc(F)c(C(=O)Nc2cc(C(F)(F)F)ccc2Cl)c1 | 17% (active)
O=C(COc1ccccc1)Nc1nnc2n1CCS2 | 86% (inactive)
CCOc1cc2c(cc1OCC)C(CC(=O)OC)N(C(=O)Nc1cc(C)cc(C)c1)CC2 (configuration not stated) | 83% (inactive)
COCCN=Cc1c(NCCOC)nc2ccccn2c1=O | 103% (inactive)
Cc1ccccc1Nc1c(-c2ccc(Cl)cc2)nc2c(C)cccn12 | 69% (inactive)
Cc1ccc(C(C)(C)C)c(OCC(=O)NCCc2nc3ccccc3[nH]2)c1 | 70% (inactive)
CCOC(=O)c1scc(-c2ccc(C)cc2)c1S(=O)(=O)N1CCN(c2ccccc2)CC1 | 73% (inactive)
O=C(O)CCc1ccc(-c2ccccc2)n1CC(=O)Nc1ccccc1C(F)(F)F | 60% (inactive)
COc1ccc(-c2noc(CSc3nnc(-c4ccncc4)n3-c3ccccc3)n2)cc1 | 70% (inactive)
COc1ccc(Br)cc1C(=O)Nc1ccc2oc(-c3cccnc3)nc2c1 | 117% (inactive)
COC(=O)c1c(NC(=O)COc2cc(C)ccc2C(C)C)sc2c1CCC(C)C2 (configuration not stated) | 61% (inactive)
COc1ccc(-c2nc3ccccc3n2Cc2ccc(C(C)C)cc2)cc1 | 4% (active)
Cc1nc2c3ccccc3nc(NNC(=O)CCC(=O)O)n2n1 | 94% (inactive)
COc1cc(Cl)c(NC(=O)CCS(=O)(=O)c2ccc3c(c2)NC(=O)CO3)c(OC)c1 | 90% (inactive)
Cc1ccc(NC(=O)CCS(=O)(=O)c2cc(Br)cc3c2N(C(=O)C2CC2)CC3)cc1 | 90% (inactive)
COc1ccccc1N1CCN(S(=O)(=O)CCNC(=O)c2cc(=O)c3ccccc3o2)CC1 | 87% (inactive)
O=C1c2[nH]nc(-c3ccccc3O)c2C(c2ccccc2F)N1Cc1ccncc1 (configuration not stated) | 94% (inactive)
Clc1ccc(-c2nnn3c2nc(NC2CCCCC2)c2ccccc23)cc1 | 17% (active)

SMILES | survival
COc1ccc(-c2cccc(NS(=O)(=O)c3cc(C)c(Cl)cc3C)c2)nn1 | 102% (inactive)
COCCn1c(SCC(=O)c2ccc(OC)cc2)nc2cc(C(=O)NC3CCCC3)ccc2c1=O | 94% (inactive)
COc1cc(NC(=O)c2cc3nc(-c4ccc(C)cc4)cc(C(F)(F)F)n3n2)cc(OC)c1OC | 41% (active)
CCN(CC)CCNC(=O)C(=O)NCC(c1cccnc1)N1CCN(c2ccccc2)CC1 (configuration not stated) | 100% (inactive)
CCc1ccc(-c2nc(CN3CCC(C(=O)NCCc4ccc(Cl)cc4)CC3)c(C)o2)cc1 | 77% (inactive)
COc1cccc(CNC(=O)CCS(=O)(=O)c2ccc3c(c2)CC(C)N3C(=O)C2CC2)c1 (configuration not stated) | 20% (active)
COc1ccc(N2CCN(C(=O)c3c(C)nn(-c4ccc(F)cc4)c3-n3cccc3)CC2)cc1 | 69% (inactive)
Cc1ccccc1CN1C(=O)C2(c3ccccc31)N(c1ccccc1)C(=O)CS2(=O)=O (configuration not stated) | 124% (inactive)
CCOc1ccc2c(c1)[C@@H]1C=CC[C@@H]1[C@H](c1ccccc1Cl)N2 | -10% (active)
CCOC(=O)C1(C)C=C(Nc2cccc(C(=O)O)c2)C(=O)N1c1ccccc1 (configuration not stated) | 73% (inactive)
O=C(NCc1ccc2c(c1)CCN2C(=O)c1ccc(Cl)cc1)c1cccc(F)c1 | 61% (inactive)
CCc1ccc(CN(Cc2ccco2)c2cnc(S(C)(=O)=O)nc2C(=O)Nc2cccc(C)c2)cc1 | 46% (inactive)
Cc1ccc(NC(=O)CSc2nc(-c3ccco3)cc(C(F)(F)F)n2)c(C)c1 | 63% (active)
Cc1nc2nc(SCc3c(F)cccc3Cl)nn2c(C)c1Cc1ccccc1 | 66% (inactive)
NS(=O)(=O)c1ccc(CCNc2ncnc3c2cnn3-c2cccc(Cl)c2)cc1 | 93% (inactive)
O=C(NC1CC1)c1ccc(Cn2c(SCc3ccc(F)cc3)nc3cccnc32)cc1 | 78% (inactive)
CCOc1ccc(NC(=O)Cn2c(=O)n(-c3ccccc3)c(=O)c3c4c(sc32)CCCC4)cc1 | 90% (active)
COc1cc(CNc2ccc3[nH]c(=O)[nH]c3c2)cc(Cl)c1OCc1ccccc1F | 78% (inactive)
CCCCNC(=O)CCC(=O)NNc1nc2ccccc2c2nc(-c3ccccc3)nn12 | 78% (inactive)
